The text below walks through data of PubChem BioAssay (EPA / NIEHS).

Holding throughout (settings): mRNA level, 48 h; actives raise or lower the signal
Read-out in experiment [1]: Cytochrome P450 (CYP2B6), CYP2B6 (gene 1555)
In words: LTEA_HepaRG_CYP2B6: Life Technologies and Expression Analysis (LTEA) Assay for Cytochrome P450 (CYP2B6) using HepaRG (AID 2283481). A digest of the protocol: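 HepaRG cells plated 48 h, switched to serum-free induction medium, then dosed 48 h (8 points, half-log from 100 uM, 0.5% DMSO). RNA isolated; CYP2B6 expression measured by qRT-PCR; gain or loss fitted relative to DMSO.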

Read-out in experiment [2]: Cytochrome P450 2C19 (Homo sapiens) (UniProt P33261)
In words: LTEA_HepaRG_CYP2C19: Life Technologies and Expression Analysis (LTEA) Assay for CYP2C19 using HepaRG (AID 2283482). In short, it runs like this: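 Transcript levels of CYP2C19 were quantified by qRT-PCR after HepaRG cells were treated for 48 hours with test chemicals up to 100 uM (eight half-log concentrations, 0.5% DMSO vehicle). Gain or loss of signal was fitted relative to DMSO.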

Read-out in the next experiment: CYP2C8 (gene 1558)
In words: LTEA_HepaRG_CYP2C8: Life Technologies and Expression Analysis (LTEA) Assay for CYP2C8 using HepaRG (AID 2283483). A digest of the protocol:
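Differentiated HepaRG cells in serum-free induction medium exposed 48 h in duplicate to 8 half-log concentrations from 100 uM in 0.5% DMSO. CYP2C8 mRNA by qRT-PCR normalized to ACTB, GAPDH, POLR2A; bidirectional fit versus DMSO.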

Read-out in another experiment: CYP2C9 (gene 1559)
In words: LTEA_HepaRG_CYP2C9: Life Technologies and Expression Analysis (LTEA) Assay for CYP2C9 using HepaRG (AID 2283484). In short, it runs like this: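 Differentiated human HepaRG cells in serum-free induction medium were exposed 48 h to chemicals in 8-point half-log series from 100 uM (0.5% DMSO), in duplicate. CYP2C9 mRNA was measured by qRT-PCR, normalized to ACTB/GAPDH/POLR2A, with bidirectional fitting versus DMSO.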

Read-out in a further experiment: CYP2E1 (gene 1571)
Briefly: LTEA_HepaRG_CYP2E1: Life Technologies and Expression Analysis (LTEA) Assay for CYP2E1 using HepaRG (AID 2283485). In short, it runs like this: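 HepaRG cells, plated 48 h, then exposed 48 h in serum-free induction medium to eight half-log concentrations from 100 uM in 0.5% DMSO, duplicate. CYP2E1 mRNA by qRT-PCR, normalized to ACTB/GAPDH/POLR2A; bidirectional fit versus DMSO.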

Read-out in another experiment: CYP4A11 (gene 1579)
Briefly: LTEA_HepaRG_CYP4A11: Life Technologies and Expression Analysis (LTEA) Assay for CYP4A11 using HepaRG (AID 2283486). A digest of the protocol:
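HepaRG, 48 h chem exposure, 8 conc (100 uM top, half-log), 0.5% DMSO vehicle; qRT-PCR readout, housekeeping-gene normalized; bidirectional curve fit vs DMSO baseline.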

Read-out in experiment [3]: DNA damage-inducible transcript 3 (DDIT3), DDIT3 (gene 1649)
In words: LTEA_HepaRG_DDIT3: Life Technologies and Expression Analysis (LTEA) Assay for DNA damage-inducible transcript 3 (DDIT3) using HepaRG (AID 2283488). A digest of the protocol:
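HepaRG cells, 48 h after plating, exposed 48 h in serum-free induction medium to 8 half-log concentrations up to 100 uM in 0.5% DMSO, in duplicate. DDIT3 mRNA measured by TaqMan qRT-PCR, normalized to ACTB, GAPDH and POLR2A. Fitted bidirectionally against DMSO.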

Read-out in experiment [4]: Pro-epidermal growth factor (Homo sapiens) (UniProt P01133)
Briefly: LTEA_HepaRG_EGF: Life Technologies and Expression Analysis (LTEA) Assay for Epidermal growth factor (EGF) using HepaRG (AID 2283489). In short, it runs like this:
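HepaRG, 48 h dosing, 100 uM top, half-log x8, 0.5% DMSO. Readout: TaqMan qRT-PCR (Fluidigm array), housekeeping-normalized. Gain or loss of signal fit vs DMSO.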

Read-out in experiment [5]: Early growth response protein 1 (EGR1) transcription factor, EGR1 (gene 1958)
In words: LTEA_HepaRG_EGR1: Life Technologies and Expression Analysis (LTEA) Assay for Early growth response protein 1 (EGR1) transcription factor using HepaRG (AID 2283490). A digest of the protocol:
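Differentiated HepaRG cells in serum-free induction medium exposed 48 hours, duplicate, to 8 half-log concentrations up to 100 uM in 0.5% DMSO. EGR1 mRNA measured by TaqMan qRT-PCR, normalized to ACTB, GAPDH, POLR2A; bidirectional fit versus DMSO.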

Read-out in experiment [6]: Ezrin (EZR), EZR (gene 7430)
Briefly: LTEA_HepaRG_EZR: Life Technologies and Expression Analysis (LTEA) Assay for Ezrin (EZR) using HepaRG (AID 2283491). In short, it runs like this: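 EZR transcript levels came from Fluidigm qRT-PCR and were normalized to three housekeeping genes after 48 h chemical exposure of HepaRG cells. Dosing used an 8-point half-log series with a 100 uM top concentration in 0.5% DMSO, tested in duplicate; both directions were fitted versus vehicle.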

Read-out in experiment [7]: Cytochrome P450 3A7 (Homo sapiens) (UniProt P24462)
Briefly: LTEA_HepaRG_CYP3A7: Life Technologies and Expression Analysis (LTEA) Assay for CYP3A7 using HepaRG (AID 2283492). In short, it runs like this:
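Human HepaRG liver cells, 48 h post-plating, switched to serum-free induction medium and exposed in duplicate for 48 h. Dosing: 100 uM top, half-log dilutions, 8 points, 0.5% DMSO vehicle. Read-out: CYP3A7 mRNA, gain or loss fitted against DMSO baseline.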

Read-out in a further experiment: CYP3A5 (gene 1577)
In words: LTEA_HepaRG_CYP3A5: Life Technologies and Expression Analysis (LTEA) Assay for CYP3A5 using HepaRG (AID 2283493). In short, it runs like this:
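HepaRG cells, plated 48 h then in serum-free induction medium, dosed in duplicate for 48 h with eight half-log concentrations up to 100 uM in 0.5% DMSO. Gene mRNA by Fluidigm TaqMan qRT-PCR, normalized to ACTB, GAPDH, POLR2A.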

Read-out in experiment [8]: Fatty Acid-Binding Protein 1 (FABP1), FABP1 (gene 2168)
Briefly: LTEA_HepaRG_FABP1: Life Technologies and Expression Analysis (LTEA) Assay for Fatty Acid-Binding Protein 1 (FABP1) using HepaRG (AID 2283494). In short, it runs like this:
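Differentiated human HepaRG cells exposed 48 h in serum-free induction medium to eight half-log concentrations up to 100 uM (0.5% DMSO), duplicate. FABP1 mRNA by qRT-PCR, normalised to ACTB, GAPDH, POLR2A; bidirectional fitting against DMSO.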

Read-out in experiment [9]: Cytochrome P450 4A22 (Homo sapiens) (UniProt Q5TCH4)
In words: LTEA_HepaRG_CYP4A22: Life Technologies and Expression Analysis (LTEA) Assay for Cytochrome P450 4A22 (CYP4A22) using HepaRG (AID 2283495). In short, it runs like this: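 Readout is CYP4A22 transcript induction or loss, quantified by qRT-PCR and normalized to ACTB, GAPDH and POLR2A. Human HepaRG cells receive test chemicals for 48 h at eight half-log concentrations from 100 uM in 0.5% DMSO.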

Read-out in experiment [10]: Cytochrome P450 7A1 (Homo sapiens) (UniProt P22680)
Briefly: LTEA_HepaRG_CYP7A1: Life Technologies and Expression Analysis (LTEA) Assay for Cytochrome P450 7A1 (CYP7A1) using HepaRG (AID 2283496). In short, it runs like this: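 HepaRG cells plated 48 h, then switched to serum-free induction medium and exposed in duplicate for 48 h to 8-point half-log series from 100 uM in 0.5% DMSO. CYP7A1 mRNA by qRT-PCR (TaqMan), normalized to ACTB/GAPDH/POLR2A; bidirectional fit versus DMSO.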

Read-out in experiment [11]: Glutathione S-Transferase (GSTA2), GSTA2 (gene 2939)
In words: LTEA_HepaRG_GSTA2: Life Technologies and Expression Analysis (LTEA) Assay for Glutathione S-Transferase (GSTA2) using HepaRG (AID 2283497). A digest of the protocol: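 Differentiated human HepaRG cells were exposed in duplicate for 48 h in serum-free induction medium, 8 points from 100 uM top in half-log steps, 0.5% DMSO. GSTA2 mRNA was measured by TaqMan qRT-PCR, normalized to ACTB, GAPDH and POLR2A; bidirectional fit versus DMSO.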

Read-out in experiment [12]: Glutamate-cysteine ligase catalytic (GCLC), GCLC (gene 2729)
Briefly: LTEA_HepaRG_GCLC: Life Technologies and Expression Analysis (LTEA) Assay for Glutamate-cysteine ligase catalytic (GCLC) using HepaRG (AID 2283498). A digest of the protocol: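 Differentiated HepaRG cells exposed 48 h in serum-free induction medium, eight-point half-log series topping at 100 uM in 0.5% DMSO, duplicates. GCLC mRNA by qRT-PCR normalized to ACTB, GAPDH and POLR2A, fitted bidirectionally versus DMSO.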

Read-out in experiment [13]: growth arrest and DNA damage 45 (GADD45G), GADD45G (gene 10912)
Briefly: LTEA_HepaRG_GADD45G: Life Technologies and Expression Analysis (LTEA) Assay for growth arrest and DNA damage 45 (GADD45G) using HepaRG (AID 2283499). In short, it runs like this:
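Gain or loss of GADD45G mRNA, quantified by TaqMan qRT-PCR against three housekeeping genes, is fitted in both directions relative to 0.5% DMSO. Human HepaRG cultures receive test chemical for 48 h at up to 100 uM.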

Read-out in experiment [14]: Glutamate-cysteine ligase regulatory (GCLM), GCLM (gene 2730)
Briefly: LTEA_HepaRG_GCLM: Life Technologies and Expression Analysis (LTEA) Assay for Glutamate-cysteine ligase regulatory (GCLM) using HepaRG (AID 2283500). A digest of the protocol:
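Differentiated HepaRG cells exposed 48 h in serum-free induction medium to eight half-log concentrations up to 100 uM (0.5% DMSO). GCLM mRNA by TaqMan qRT-PCR, normalized to ACTB, GAPDH and POLR2A; bidirectional fit versus DMSO.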

Read-out in experiment [15]: Cytochrome P450 3A4 (Homo sapiens) (UniProt P08684)
Briefly: LTEA_HepaRG_CYP3A4: Life Technologies and Expression Analysis (LTEA) Assay for CYP3A4 using HepaRG (AID 2283487). A digest of the protocol:
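Differentiated HepaRG cells, plated 48 h, then dosed 48 h in serum-free induction medium with 0.5% DMSO, 8 half-log concentrations up to 100 uM, duplicate. CYP3A4 mRNA by qRT-PCR, normalized to ACTB/GAPDH/POLR2A; bidirectional fit versus DMSO.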

Activity calls are given as the source filed them. How the source made its calls: active means hit-call score of the fitted dose curve at least 0.9, where 1 is the maximum; inactive means score below 0.9.

Chain of Cytochrome P450 2C19 (Homo sapiens) (P33261 whole entry, looked up): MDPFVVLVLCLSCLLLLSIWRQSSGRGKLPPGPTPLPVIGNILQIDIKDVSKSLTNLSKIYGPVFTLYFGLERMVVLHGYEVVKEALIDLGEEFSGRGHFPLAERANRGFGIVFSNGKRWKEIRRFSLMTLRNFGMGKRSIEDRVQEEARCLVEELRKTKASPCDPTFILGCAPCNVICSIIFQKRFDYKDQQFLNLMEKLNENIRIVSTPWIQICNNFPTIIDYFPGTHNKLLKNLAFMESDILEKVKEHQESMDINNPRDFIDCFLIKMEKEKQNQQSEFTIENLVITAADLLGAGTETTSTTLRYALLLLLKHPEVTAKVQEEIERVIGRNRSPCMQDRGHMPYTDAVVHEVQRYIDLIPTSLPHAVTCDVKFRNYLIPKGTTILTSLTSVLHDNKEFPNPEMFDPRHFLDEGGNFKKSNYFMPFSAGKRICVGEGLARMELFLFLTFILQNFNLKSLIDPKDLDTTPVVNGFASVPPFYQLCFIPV
Chain of Cytochrome P450 3A7 (Homo sapiens) (P24462 whole entry, looked up): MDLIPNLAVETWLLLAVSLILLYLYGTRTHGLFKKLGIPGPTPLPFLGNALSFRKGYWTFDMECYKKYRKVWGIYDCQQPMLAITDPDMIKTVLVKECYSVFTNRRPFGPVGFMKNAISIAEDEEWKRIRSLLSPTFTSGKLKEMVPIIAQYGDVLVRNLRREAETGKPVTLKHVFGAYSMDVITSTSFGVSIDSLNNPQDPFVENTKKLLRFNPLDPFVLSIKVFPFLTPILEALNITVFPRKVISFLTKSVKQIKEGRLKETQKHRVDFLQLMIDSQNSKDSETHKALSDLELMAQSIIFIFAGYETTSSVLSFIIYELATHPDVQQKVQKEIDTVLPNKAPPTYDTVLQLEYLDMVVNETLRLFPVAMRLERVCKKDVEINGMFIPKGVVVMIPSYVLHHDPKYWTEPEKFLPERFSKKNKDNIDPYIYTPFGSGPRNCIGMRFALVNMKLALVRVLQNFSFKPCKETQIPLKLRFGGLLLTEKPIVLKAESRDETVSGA
Chain of Cytochrome P450 3A4 (Homo sapiens) (P08684 whole entry, looked up): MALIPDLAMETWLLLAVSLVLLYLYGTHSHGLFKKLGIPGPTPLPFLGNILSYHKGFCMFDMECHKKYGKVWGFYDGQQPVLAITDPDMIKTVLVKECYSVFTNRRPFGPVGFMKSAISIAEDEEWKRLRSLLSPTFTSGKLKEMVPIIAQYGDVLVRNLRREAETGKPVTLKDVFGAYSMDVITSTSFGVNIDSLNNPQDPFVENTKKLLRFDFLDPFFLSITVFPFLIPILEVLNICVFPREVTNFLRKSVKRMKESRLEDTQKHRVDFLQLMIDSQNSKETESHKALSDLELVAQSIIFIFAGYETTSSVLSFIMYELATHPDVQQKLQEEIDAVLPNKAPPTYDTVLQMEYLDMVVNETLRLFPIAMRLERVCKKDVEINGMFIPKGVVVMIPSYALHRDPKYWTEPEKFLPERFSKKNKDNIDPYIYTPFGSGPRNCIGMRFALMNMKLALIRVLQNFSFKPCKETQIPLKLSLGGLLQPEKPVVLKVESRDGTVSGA

In the case of `CCOC(N)=O`, the result (in experiment [1]; in experiment [2]; in the experiment with CYP2C8 (gene 1558); with CYP2C9 (gene 1559); with CYP2E1 (gene 1571); with CYP4A11 (gene 1579)) was inactive. Further, the molecule was classed as inactive (in experiment [3]; in [4]; in experiment [5]; in experiment [6]; in experiment [7]; in the experiment with CYP3A5 (gene 1577)). For the same molecule, the molecule was called inactive in [8], in [9], in experiment [10], in experiment [11], in experiment [12] and in experiment [13]. The call in experiment [14] was inactive.

By AC50 is commonly meant the midpoint of the concentration-response curve, whichever way the signal moves. As for `CC[C@H](C)C(=O)O[C@H]1C[C@H](O)C=C2C=C[C@H](C)[C@H](CC[C@@H](O)C[C@@H](O)CC(=O)O)[C@H]21`, the outcome (in experiment [1]; in [2]; with CYP2C8 (gene 1558); in experiment [15]; in [3]; in experiment [4]) was inactive. In addition, the outcome (in experiment [6]; in experiment [7]; with CYP3A5 (gene 1577); in experiment [9]; in [10]; in [11]) was inactive. Also, the result in [12], in [13] and in experiment [14] was inactive. Further, the AC50 in the experiment with CYP2E1 (gene 1571) was 50 µM (active); in experiment [8], 3.68 µM (active).

In the case of `NC(N)=O`, the molecule was called inactive (in [1]; in experiment [2]; with CYP2C8 (gene 1558); with CYP2E1 (gene 1571); with CYP4A11 (gene 1579); in [15]). Further, the call (in experiment [3]; in experiment [4]; in [5]; in experiment [6]; in experiment [7]; with CYP3A5 (gene 1577)) was inactive. For the same molecule, the molecule was called inactive in experiment [8], in experiment [9], in experiment [10], in experiment [11], in experiment [12] and in [13]. Besides, the call in experiment [14] was inactive.

Take `CCCCC(CC)C(=O)OCCOCCOCCOC(=O)C(CC)CCCC` (configuration not stated): the outcome (in experiment [1]; in experiment [2]; with CYP2C8 (gene 1558); with CYP2C9 (gene 1559); in [3]; in experiment [4]) was inactive. Further, the call (in experiment [5]; in experiment [6]; in experiment [7]; in the experiment with CYP3A5 (gene 1577); in experiment [8]; in [9]) was inactive. In addition, the outcome in experiment [10], in experiment [11], in experiment [12], in experiment [13] and in [14] was inactive.
